CBX7 AlphaScr: CBX7 inhibition, primary AlphaScreen; O95931; AlphaScreen His6-CBX7 / biotin-H3K27me3 peptide binding; hits give low values; AID 1224903; normalised signal (fraction of DMSO) (test concentration not listed); 66,000 tested, 1.1% active; in the data active = normalised signal below about 0.5
Target sequence (O95931 whole entry, looked up): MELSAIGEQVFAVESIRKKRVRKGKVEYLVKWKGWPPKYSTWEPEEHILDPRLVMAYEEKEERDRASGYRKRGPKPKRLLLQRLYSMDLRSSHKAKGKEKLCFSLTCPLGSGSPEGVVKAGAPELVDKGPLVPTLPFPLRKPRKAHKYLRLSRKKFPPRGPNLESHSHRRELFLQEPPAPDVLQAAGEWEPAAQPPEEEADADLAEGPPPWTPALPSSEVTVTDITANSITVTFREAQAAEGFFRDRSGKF
* marks the source's active call; other numbers are inactive results; ! = not active in a repeat. This is one part of a sample in which hits are shown more often than they occur.

SMILES	CBX7 AlphaScr
COc1ccccc1CNC(=O)c1ccc2nc(-c3ccccc3NC(C)=O)c(=O)[nH]c2c1	1
COc1ccc(CNC(=O)CCc2c(C)nc3nc(-c4cc(OC)cc(OC)c4)nn3c2C)cc1	1.1
Cc1ccc(Nc2nc(-c3ccccc3)cs2)cc1Cl	0.72
COc1ccc(-n2c(Cc3cc(=O)[nH]c(=O)[nH]3)nnc2SCc2ccc(Cl)cc2)cc1	1
CC(C)OCCCNC(=O)CN1C(=O)COc2ccccc21	1.1
O=C(NCc1cccc(Cl)c1)c1noc2c1CCCC2	1.1
COc1ccc(-c2noc(CCC(=O)Nc3ccc(C)cn3)n2)cc1	1
C=CCN(CC=C)S(=O)(=O)c1ccc(C(=O)Nc2sc3c(c2C(=O)OC)CCN(C)C3)cc1	1.1
CCc1nnc(NC(=O)c2ccc(S(=O)(=O)N(CC)Cc3ccccc3)cc2)o1	0.76
Cc1ccc(-c2cc(C(=O)NCCN3CCOCC3)c3ccccc3n2)cc1C	1
CC(CCCc1ccc(F)cc1)c1cc(O)c2c(c1)OC(C)(C)CC2(O)c1ccccn1 (stereo unspecified)	0.85
Cc1nnc(NC(=O)c2ccc(S(=O)(=O)N(C)c3ccccc3)cc2)o1	0.78
Cc1ccc(Nc2nc(-c3ccc(C)c(C)c3)cs2)cc1	0.45*
COCc1nnc(NC(=O)c2ccc(S(=O)(=O)N(CC(C)C)CC(C)C)cc2)o1	0.081*
O=C(O)c1ccc(-c2nc(-c3ccc(C(=O)c4ccc(F)cc4)cc3)c(-c3ccc(F)cc3)[nH]2)cc1	0.71
COc1ccc(N2CCN(C(c3cccs3)C(C)NS(=O)(=O)c3ccccc3)CC2)cc1 (stereo unspecified)	0.48*
Cc1ccc(CNC(=O)CCN2C(=O)COc3ccccc32)cc1	1
Cc1ccc(Oc2cc([N+](=O)[O-])cc3c2C(=O)Nc2ccccc2O3)cc1	0.58
CCCNC(=O)C1CCN(C(=O)c2sccc2-n2cccc2)CC1	0.97
CC(C)CCNC(=O)c1ccc2nc(-c3ccco3)c(-c3ccco3)nc2c1	0.66
Cc1ccc(-c2nnc(Nc3ccc4c(c3)ncn4C)c3ccccc23)cc1	0.58
COc1ccccc1NC(CNS(=O)(=O)c1ccccc1)c1ccccc1 (stereo unspecified)	0.47*
COc1ccc(NC(=O)c2ccc3c(c2)C(=O)N(c2cccc(C)c2)C3=O)cc1	0.82
OC1(c2ccc3c(c2)c2c4n3CCN(Cc3ccccc3)C4CCC2)CCCC1 (stereo unspecified)	0.37*
O=C(Nc1cccc(-c2nc3ncccc3o2)c1)c1cccnc1Cl	0.98
SMILES	CBX7 AlphaScr
CCOC(=O)N1CCN(C(=O)C2CCN(Cc3nc(-c4ccc(CC)cc4)oc3C)CC2)CC1	0.88
CCOc1ccc2nc(N3CCCC(C(=O)N4CCN(c5ccc(OC)cc5)CC4)C3)sc2c1 (stereo unspecified)	0.61
CC(=O)Nc1ccc(N2C(=O)CC(NCCN3CCOCC3)C2=O)cc1 (stereo unspecified)	0.94
CCC(C(=O)NCC1CCCO1)n1ncc2ccccc21 (stereo unspecified)	1
COc1cccc(-c2nc(CSCC(=O)NCCN3CCCC3)c(C)o2)c1	1.1
COC(=O)c1cccc(NC(=O)CSc2nc3ccccc3[nH]2)c1	0.88
Clc1ccc(-c2cnc(-c3ccncc3)o2)cc1	1.1
O=C(CSc1nc(-c2cccc(F)c2)[nH]c1-c1ccccc1)Nc1nccs1	0.9
COc1ccc(S(=O)(=O)NCCc2c(C)[nH]c3ccc(C)cc23)c2ccccc12	0.8
CCOc1ccccc1C(=O)NCCc1cc2ccc(OC)cc2[nH]c1=O	0.99
CC(=O)Nc1ccc(S(=O)(=O)NCCc2cc3ccc(C)cc3[nH]c2=O)cc1	1.2
CCC(=O)Nc1nc(C)c(-c2csc(Nc3cccc(C(=O)O)c3)n2)s1	0.97
CCOC(=O)C1CCCN(C(=O)c2c(-c3ccccc3)noc2C)C1 (stereo unspecified)	1
CCc1ccc(NC(=O)CSc2nccn2-c2cccc(Cl)c2)cc1	0.43*
Cc1ccc(Cc2cnc(NC(=O)COc3ccc(Br)cc3)s2)cc1	1
COC(=O)c1cn(-c2ccccc2)nc1-c1ccc(OC)cc1	1
CCN1CCCc2cc(CN(C(=O)Nc3ccc(C)c(C)c3)C3CCCC3)ccc21	0.44*
COc1ccc(N2CCN(CC(O)COc3ccc(C)cc3C(C)(C)C)CC2)cc1 (stereo unspecified)	0.85
Cc1c(NC(=O)c2cc3ccccc3o2)cccc1-c1nc2cc(Cl)ccc2o1	1
CCOc1ccc2nc(N3CCCC(C(=O)N4CCN(Cc5ccccc5)CC4)C3)sc2c1 (stereo unspecified)	0.72
